FLuc counter = counter-screen for miR-21 project: firefly luciferase inhibitors or activators. hit rate 6.9% among 360,000. Potency, µM (series often up to 57.5 µM), for the others: top-dose activity change, negative = inhibition, hits mostly inhibitors. AID 588342. purified FLuc, Km substrates, luminescence inhibition;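 note: plate controls were vehicle for no effect and reference inhibitor for full effect; nearly all actives have a fitted effect of over 55% in size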
Target sequence (P08659 whole entry, looked up): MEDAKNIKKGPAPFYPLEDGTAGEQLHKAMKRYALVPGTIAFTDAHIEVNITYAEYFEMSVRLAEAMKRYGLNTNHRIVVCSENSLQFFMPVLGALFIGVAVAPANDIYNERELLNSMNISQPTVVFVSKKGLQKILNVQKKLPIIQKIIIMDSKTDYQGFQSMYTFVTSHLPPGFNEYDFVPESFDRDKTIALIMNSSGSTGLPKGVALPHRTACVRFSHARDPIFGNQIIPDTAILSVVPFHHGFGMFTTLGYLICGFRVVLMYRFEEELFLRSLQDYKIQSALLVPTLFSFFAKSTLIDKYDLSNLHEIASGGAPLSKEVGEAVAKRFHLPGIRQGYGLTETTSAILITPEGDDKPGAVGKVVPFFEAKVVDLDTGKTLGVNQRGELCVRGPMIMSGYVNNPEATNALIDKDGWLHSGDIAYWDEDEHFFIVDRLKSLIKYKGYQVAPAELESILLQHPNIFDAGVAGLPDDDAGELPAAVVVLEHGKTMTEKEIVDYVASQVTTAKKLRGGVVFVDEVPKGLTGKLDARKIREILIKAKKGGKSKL
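Purified P. pyralis luciferase, 10 nM final, with Km-level 10 uM D-luciferin and 10 uM ATP in 50 mM Tris acetate pH 7.5, 10 mM Mg acetate, 0.01% Tween-20, 0.05% BSA; 6-point qHTS titration about 60 µM downward; luminescence read.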
ELG1 genotox = inducers of genotoxicity in HEK293T ELG1-luciferase cells; HEK293T ELG1-luciferase reporter, luminescence, 16 h; Potency, µM (top dose mostly 46 µM), for the others: top-dose activity change, positive = activation, actives largely listed as activators; hit rate 1.3% among 330,000; note: % of control where 0% means no effect; nearly all actives have a fitted effect of over 60% in size
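Luminescence read-out: rising ELG1-luciferase signal, reflecting elevated ELG1 protein under genetic stress, flags genotoxic compounds. Cells were treated for 16 hr at 37 °C before ONE-Glo detection.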
NPC1 promoter act = NPC1 promoter activation; AID 485313; hit rate 2.4% among 320,000; Potency, µM (doses to about 9.22 µM), without a hit: at the top dose activation, actives largely listed as activators; Huh7 NPC1 promoter luciferase reporter, 24 h; note: % of control where 0% means no effect; nearly all actives have a fitted effect of over 60% in size
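Stably transfected Huh7 (NPC1 promoter→luciferase), 1500 cells/well in Opti-MEM + 10% FBS, 2 h settle, then compound 24 h at 37 °C. Luminescence after 10 min with Amplite reagent.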
SMN2 splice up = SMN2 splice variant enhancement. HEK293 SMN2-luciferase splicing reporter, luminescence, 30-36 h. Potency, µM (doses to about 46.1 µM), for inactives: top-dose activity change, positive = activation, hits mostly activators. hit rate 2.8% among 210,000. AID 1458; note: % of control where 0% means no effect; nearly all actives have a fitted effect of over 55% in size
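HEK293 cells carry an SMN2 […]–luciferase reporter in which exon 7 inclusion puts luciferase in frame. Cells were plated 10-12 h before compound addition, then incubated 30-36 h at 37C. ONE-Glo luminescence was read; sodium butyrate at 4.5 mM final served as control.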
Rab9 prom act = Rab9 promoter activation | hit rate 2.8% among 320,000 | Potency, µM (top dose mostly 9.22 µM), for inactives: top-dose activation, negative = inhibition, usual class: activators | Huh7 Rab9 promoter-luciferase reporter, luminescence, 24 h; note: % of control where 0% means no effect; nearly all actives have a fitted effect of over 60% in size
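Using Huh7 cells stably transfected with Rab9 promoter–luciferase, compounds were incubated 24 h at 37 °C, 5% CO2; luciferase luminescence was read 10 min after reagent addition.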
ELG1 DNA repair = ELG1-dependent DNA repair inhibition | HEK293T ELG1-luciferase reporter, luminescence, 16 h; DNA damage induced by 5-fluorouridine | Potency, µM (highest dose often 46.1 µM), for the others: at the top dose activity change, negative = inhibition, actives largely listed as inhibitors | hit rate 2.3% among 330,000 | AID 504467; note: % is set by controls: 0 for no effect and ±100 for the full control effect; nearly all actives have a fitted effect of over 55% in size
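Reporter activity after DNA damage by 5-fluorouridine is monitored. Compound-treated cells incubate 16 hr at 37 °C, then ONE-Glo is added for 30 min before luminescence reading.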
An asterisk follows results filed as active; u = inconclusive; x = no result shown; [ ] = dose if it differs, or a comment. Hits are enriched below; roughly 9.4% of the tested compounds scored in any of these assays. Calls come from the whole dose curve; as a rule, active = well fitted curve in the direction sought with a large enough effect; inconclusive = small, poorly fitted or top-dose-only effect, or another doubt; inactive = no such curve, though single readings can be large; an effect the other way counts as inactive or inconclusive. Potency is the fitted concentration of half-maximal effect.

SMILES	FLuc counter	ELG1 genotox	NPC1 promoter act	SMN2 splice up	Rab9 prom act	ELG1 DNA repair
CC(=O)Cc1nsc(NC(=O)c2ccc(-c3cc(Cl)ccc3Cl)o2)n1	13µM*	-6%	-11%	-14%	-1%	u
CC(=O)[C@@]1(O)CC[C@H]2[C@H]3C[C@@H](C)C4=CC(=O)C=C[C@]4(C)[C@@]3(F)[C@@H](O)C[C@]21C	x	x	x	11%[20.6 µM]	x	x
Cc1cc(C(=O)CN2C(=O)C(=O)N(Cc3ccccc3)C2=O)c(C)n1CC1COc2ccccc2O1 (centres undefined)	-6%	-4%	-16%	-57%	-25%	6.5µM*
COc1ccc(-c2noc(CCCc3ccccc3)n2)cc1OC	u	3%	-1%	5%	-2%	7%
COc1ccc(NC(=O)c2cn3c4c(ccc(Cl)c4c2=O)OC(C)C3)cc1OC (centres undefined)	-1%	x	x	x	x	x
COc1cc(C)c(C)cc1S(=O)(=O)Nc1cccc(-c2ccc(N3CCOCC3)nn2)c1	27µM*	x	x	x	x	x
CCn1c(-c2ccc(N(C)C)cc2)nc2ccccc21	0.85µM*	2%	u	13µM*	u	u
COc1ccccc1N1CCN(CCN(C(=O)c2ccc(I)cc2)c2ccccn2)CC1	x	x	-27%[46.1 µM]	x	-34%[46.1 µM]	x
O=C1C2C3C=CC(C3)C2C(=O)N1/N=C/c1ccc(-c2ccccc2[N+](=O)[O-])o1 (centres undefined)	19µM*	3%	17%	u	24%	u
Cc1cccc(OC(=O)c2cccnc2)c1	0%	1%	-3%	x	0%	0%
COc1ccc(/C(C)=N/Nc2nc3ccccc3nc2C)cc1	2.7µM*	7%	4%	x	6%	u
Cc1ccccc1Nc1nc(N)nc(COC(=O)C2CCCCC2)n1	15µM*	12%	-1%	13%	13%	u
Cc1ccc(OCc2nnc(SC(C)C(=O)O)n2-c2ccccc2)cc1 (centres undefined)	-5%	-2%	3%	x	-2%	0%
CCOC(=O)C1(Cc2ccccc2Cl)CCN(C(=O)CCn2ccnc2C)CC1	19µM*	5%	22%	x	u	u
CC(C)c1cc(C(=O)Nc2cc(Cl)ccc2O)no1	7.6µM*	u	2.8µM*	13µM*	1.6µM*	u
CCn1c(C)nc2c(C)[n+](CC(=O)c3ccc(Br)cc3)ccc21	u	1.8µM*	1.1µM*	7%	1µM*	u
CCOC(=O)c1cc(-c2ccc(OC)cc2)n(CCC(=O)Nc2nc3ccc(OCC)cc3s2)c1C	5%	x	x	x	x	x
CCCCCC(=O)Nc1ccc(-c2csc(C)n2)cc1	15µM*	3%	20%	u	u	u
COc1ccc(N2CCN(S(=O)(=O)CCNC(=O)Cc3ccc(Cl)cc3)CC2)cc1	1%	x	x	x	x	x
O=C(/C=C/c1c(F)cccc1Cl)Nc1nc2ccccc2[nH]1	-19%	u	3.2µM*	7.1µM*	2.8µM*	u
O=C(Cn1c(=O)c(CNc2ccccc2)cc2cc3c(cc21)OCCO3)Nc1ccccc1Cl	-7%	x	x	x	x	x
CCOc1ccc(C2C(=O)N(C3CCCCC3)CC(=O)N2Cc2ccccc2OC)cc1OC (centres undefined)	-8%	x	x	x	x	x
Cc1ccc(CSc2nc3cccnc3n2Cc2nc(-c3ccccc3F)oc2C)cc1	5.4µM*	x	x	x	x	x
N/C(=N\OC(=O)c1cccc(F)c1)c1ccccn1	1.1µM*	u	3.5µM*	x	1.6µM*	u
COc1ccccc1C(=O)Nc1ccc2c(c1)CN(C(=O)CSC)CC2	24µM*	9%	0%	x	9%	-2%
O=C1c2ccccc2C(=O)N1CCSc1nncs1	-12%	5%	-2%	-5%	-4%	2%
N=C1C(c2nc3ccccc3[nH]2)=C(O)CN1c1ccc(CC(=O)O)cc1	-19%	0%	-4%	-11%	1%	5%

From PubChem
